# Measured values as given in PubChem BioAssay (NCATS).
# “And” between values parts separate entries of the source, which are not always exact repeats. Equal entries are not always repeated. Results filed as inconclusive are left out. Unmarked numbers belong to inactive results. The source made the active and inactive calls. Calls follow the shape of the dose curve; as a rule, active = well fitted activation curve with a large enough effect in the signal ratio (not every such curve was filed as active); inconclusive = small, poorly fitted or top-dose-only effect, or a change in a side signal; inactive = flat fitted curve, though single readings scatter; the % refers to the signal ratio.
# Experiment: qHTS assay for small molecule activators of the p53 signaling pathway (AID 651743); as to activation: series mostly up to about 92 µM; % of control where 0% means no effect
# Conditions: HCT-116 p53RE-bla, beta-lactamase FRET ratio, 16 h; activation: hits give high values
# Description: National Center for Advancing Translational Sciences [NCATS] NIH Chemical Genomics Center [NCGC] U.S. Environmental Protection Agency [EPA] National Institutes of Environmental Health Sciences [NIEHS] National Toxicology Program [NTP] Assay Overview: p53, a tumor suppressor protein, is activated following cellular insult, including DNA damage and other cellular stresses. The activation of p53 regulates cell fate by inducing DNA repair, cell cycle arrest, apoptosis, or cellular senescence. The activation of p53, therefore, is a good indicator of DNA damage and other cellular stresses. The CellSensor p53RE-bla HCT-116 cell line (Invitrogen) contains a stably integrated beta-lactamase reporter gene under control of the p53 response elements. The activation of the report gene under culture conditions can be detected by fluorescence intensity. This cell line can be used to screen chemicals in a 1536-well plate format and to identify agonists that activate p53 signaling pathway.
# Assay Protocol Summary: The p53RE-bla cells were dispensed at 4,000 cells/5 ul/well in 1536-well black wall/clear bottom plates using a Multidrop dispenser. After the assay plates were incubated at a 37 C/5% CO2 incubator for 5 hours, 23 nL of compounds dissolved in DMSO, positive controls or DMSO only was transferred to the assay plate by a pin tool. The plates were incubated at 37 C for 16 hours. After 1 uL of LiveBLAzer B/G FRET substrate was added using a Flying Reagent Dispenser, the plates were incubated at room temperature for 2 hours, and fluorescence intensity was measured by an Envision plate reader.
# Potency is read from the fitted curve at half-maximal effect.
Structure (SMILES),activation,Potency
O=c1[nH]c(=O)n([C@H]2C[C@H](O)[C@@H](CO)O2)cc1Br,3.27%,–
O=C(O)CCCCCCCC(=O)O,-3.2%,–
NC(=Nc1ccccc1)Nc1ccccc1,-3.94% and -5.84%,–
C[C@]12C=CC(=O)C=C1CC[C@H]1[C@@H]3C[C@@H](O)[C@](O)(C(=O)CO)[C@@]3(C)C[C@H](O)[C@@]12F,-0.529%,–
Nc1nc(N)c2nc(-c3ccccc3)c(N)nc2n1,–,20 µM (active)
CCCCNC(=O)NS(=O)(=O)c1ccc(C)cc1,-3.27% and -2.98%,–
C[C@]12CCC(=O)C=C1CC[C@@H]1[C@@H]2C(=O)C[C@@]2(C)[C@H]1CC[C@]2(O)C(=O)CO,-9.05%,–
Nc1ncn([C@@H]2O[C@H](CO)[C@@H](O)[C@H]2O)c(=O)n1,–,6.31 µM (active)
COc1cc(Cc2cnc(N)nc2N)cc(OC)c1OC,-2.04%,–
CC(=O)Nc1nnc(S(N)(=O)=O)s1,-5.68%,–
COC(=O)[C@H]1[C@H]2C[C@@H]3c4[nH]c5cc(OC)ccc5c4CCN3C[C@H]2C[C@@H](OC(=O)c2cc(OC)c(OC)c(OC)c2)[C@@H]1OC,3.91% and 8.14%,–
